Rows were chosen to be rich in hits. Some 6.2% of all compounds tested hit in one or more screens of this group.
Cardio protect: cardioprotection against H2O2-induced cell death, primary screen, uHTS, H9c2 cells, ATPLite luminescence; H9c2 cardiomyocytes, H2O2 injury protection, 2 h; actives 0.63% (n = 360,000); protection from H2O2 cell death, % at 20 µM; AID 588492, 2011;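 active means compounds giving at least 50% protection of heart cells from peroxide-induced death in the single-dose screen, raw or plate-pattern-corrected value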;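 further: 0% = DMSO wells with peroxide and 100% = DMSO wells without peroxide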
SUMO Mot1 rescue: yeast Mot1-301 growth rescue at high temperature, primary screen, SUMOylation pathway inhibitor project, S. cerevisiae, ATP luminescence, 38.5C | S. cerevisiae Mot1-301 growth rescue; percent above DMSO median, 100 means doubled | growth rescue, % at 18.8 µM | actives 1% (n = 320,000);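 active means every valid replicate shows activation above 250% relative to neutral control wells; inactive means the rest, any valid replicate at or below 250%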;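 further: OY570 slx delta 5 strain wells were the positive control but not used for scaling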
NR3A LBD binder: binders of NR3A ligand-binding domain, primary screen, biophysical, differential scanning fluorimetry, uHTS; Glutamate receptor ionotropic, NMDA 3A (GRIN3A) ligand-binding domain; NR3A LBD differential scanning fluorimetry, Tm shift; 0% = protein alone, 100% = glycine-bound protein; Tm shift relative to glycine control, % at 25 µM; actives 2.5% (n = 340,000); AID 1259313, 2017;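 active means melting temperature shift of at least 10% of the positive control shift, at one fixed dose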
NTR1 agonist: agonists of human NTR1, primary screen, imaging, U2OS cells, beta-arrestin-GFP, high content; NTR1-U2OS beta-arrestin-GFP spot imaging, agonist mode; activation, % at 20 µM; actives 0.17% (n = 330,000);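 active means activation at or above 40% of the spot to cytoplasm intensity ratio, with at least 20 cells analyzed; inconclusive means wells under 20 cells, flagged as cytotoxic or low count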;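 further: 0% = DMSO without peptide and 100% = 100 nM NTR1 peptide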
AI-2 QS modul: Vibrio harveyi AI-2 quorum sensing modulators, primary screen, JMH597 strain, luminescence/OD600 ratio. activity change, % at 7.5 µM. Vibrio harveyi JMH597 AI-2 luminescence/OD600 ratio, 9 h; hits give low values; strain lacks LuxN and CqsS sensors; 0 = neutral-control median. actives 0.4% (n = 300,000). AID 2094, 2009; in the data active means activity change below about -75%, passing the limit was not always enough; inconclusive means no clear call, values can overlap the other calls;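 further: luminescence divided by OD600 gain over 9 h not by final OD600 alone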
AHR activator: AHR activators, primary screen, cell-based, luminescence, luciferase reporter, human. actives 2.5% (n = 320,000). AID 2796, 2010. Aryl hydrocarbon receptor (Homo sapiens), P35869. activation, % at 5 µM. AHR-responsive luciferase reporter cells; in the data active means activation above about 47%;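 further: 0% = vehicle wells and 100% = reference agonist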
Target sequence (P35869 whole entry, looked up): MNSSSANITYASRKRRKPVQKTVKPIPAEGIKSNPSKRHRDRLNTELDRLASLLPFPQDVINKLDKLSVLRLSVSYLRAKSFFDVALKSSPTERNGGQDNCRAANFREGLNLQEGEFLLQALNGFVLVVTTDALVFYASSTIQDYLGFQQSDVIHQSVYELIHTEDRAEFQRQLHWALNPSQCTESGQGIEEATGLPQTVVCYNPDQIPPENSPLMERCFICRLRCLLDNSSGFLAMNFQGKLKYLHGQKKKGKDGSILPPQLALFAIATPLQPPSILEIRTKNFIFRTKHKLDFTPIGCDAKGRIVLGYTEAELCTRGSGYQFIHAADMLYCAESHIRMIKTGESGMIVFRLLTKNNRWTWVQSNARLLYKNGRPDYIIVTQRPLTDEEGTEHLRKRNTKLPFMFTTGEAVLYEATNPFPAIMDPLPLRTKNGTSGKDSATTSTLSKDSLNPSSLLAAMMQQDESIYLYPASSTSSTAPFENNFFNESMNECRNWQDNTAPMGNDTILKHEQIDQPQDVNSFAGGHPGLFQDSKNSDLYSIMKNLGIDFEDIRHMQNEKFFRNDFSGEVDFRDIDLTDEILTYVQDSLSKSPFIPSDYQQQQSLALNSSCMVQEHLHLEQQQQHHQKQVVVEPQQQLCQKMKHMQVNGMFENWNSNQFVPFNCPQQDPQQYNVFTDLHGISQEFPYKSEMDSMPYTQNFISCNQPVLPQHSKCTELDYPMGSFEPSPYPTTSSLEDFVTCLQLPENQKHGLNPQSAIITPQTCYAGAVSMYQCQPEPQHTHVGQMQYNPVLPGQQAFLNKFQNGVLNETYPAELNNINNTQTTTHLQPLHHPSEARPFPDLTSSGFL
Starred values were filed as active, the others as inactive; ? = inconclusive; nt = no result given.

SMILES | Cardio protect | SUMO Mot1 rescue | NR3A LBD binder | NTR1 agonist | AI-2 QS modul | AHR activator
O=C1CC(c2ccccc2)CC(O)=C1C=Nc1ccc(Cl)cc1 (stereo not given) | 4 | -11 | -1 | 2 | -6 | 55*
Cc1cc(C)nc(NS(=O)(=O)c2ccc(NC(=O)CCC(=O)O)cc2)n1 | 1 | -5 | 3 | 2 | 8 | 0
CCC1=C(c2ccc(C)cc2)S(=O)(=O)N=C1N1CCC(C(=O)NCCCN2CCCCC2C)CC1 (stereo not given) | 2 | -7 | 1 | -2 | 16 | 2
N#CCCCSc1ncccc1-c1nc2ccccc2[nH]1 | 1 | -7 | 0 | 0 | 9 | 4
COc1cc(NC(=O)c2cc3ccccc3cc2O)c(OC)cc1Cl | -21 | 7 | 33* | 13 | 28 | 52*
NC(=O)c1cc(N2C(=O)C=CC2=O)ccc1Cl | 0 | -19 | -3 | 0 | -82* | 4
Cc1cc(S(=O)(=O)Nc2ccc(C(=O)NCc3cccnc3)cc2)ccc1F | 7 | -3 | 0 | 1 | 34 | 1
Cc1c(C(=N)C(C#N)C#N)c(=N)oc2c1ccc1ccccc12 | 14 | -11 | -4 | 3 | 23 | 65*
O=C(c1ccccc1)c1cccc(C(=O)c2ccccc2)c1 | -10 | 175 | 2 | 1 | nt | 1
CCCN(C(=O)COC(=O)CNC(=O)c1ccc2ccccc2c1)c1c(N)n(Cc2ccccc2)c(=O)[nH]c1=O | 1 | -3 | 21* | -1 | 9 | 1
CCOC(=O)c1c(NC(=O)c2nn(CC)cc2Br)sc2c1CCCCC2 | -15 | 858* | -5 | 26 | -3 | 1
CC(C)(C)c1cc(NCCCn2ccnc2)n2ncc(-c3ccccc3)c2n1 | -5 | -21 | -4 | 9 | 35 | 15
O=C(/C=C/c1cn(CC(O)CN2CCCCC2)c2ccccc12)c1ccccc1 (stereo not given) | -3 | nt | 0 | nt | 8 | nt
CN(C)S(=O)(=O)c1cccc(C(=O)Nc2ccc(C(=O)Nc3cccc(S(N)(=O)=O)c3)cc2)c1 | 1 | 17 | 21* | 4 | nt | -1
Cc1ccc(Nc2nc(C(=O)NCc3ccco3)cs2)cc1 | -4 | 8 | -1 | -2 | 10 | 52*
COc1cc(Cl)c(C)cc1NC(=O)CSC1=NCCS1 | 0 | -7 | 20* | 1 | nt | 3
O=C1OCCN1C(=O)[C@H]1[C@H](c2ccc([N+](=O)[O-])cc2)C(c2ccc(F)cc2)=NN1c1ccccc1 | 34 | nt | 3 | 3 | nt | nt
COc1ccc(-c2cn3cccnc3n2)cc1NC(=O)C(C)C | -14 | -15 | nt | -2 | 16 | 49*
CC(=O)n1cc(/C=N/NC(=O)c2ccc(Cl)cc2)c2ccccc21 | 3 | -2 | 15* | 19 | 29 | 4
CC(C)(C)c1ccc(C(=O)N2CCC(C(=O)NC3CCCCCC3)CC2)cc1 | 2 | -7 | 4 | 1 | 22 | 5
C[C@H](CO)N1C[C@H](C)[C@@H](CN(C)S(=O)(=O)c2ccc(F)cc2)Oc2ccc(NC(=O)Nc3ccc4c(c3)OCO4)cc2C1=O | 62* | nt | -2 | 4 | nt | 1
CCCCc1cc(=O)oc2cc(OCC(=O)N[C@@H](Cc3ccccc3)C(=O)O)ccc12 | 0 | 523* | 0 | -1 | 23 | 0
CCCn1c(NC(=O)c2ccc(Cl)c(S(=O)(=O)N3CCCC3)c2)nc2ccccc21 | 61* | 2 | -12 | 10 | 8 | 5
COC(=O)[C@H]1Cc2c([nH]c3ccccc23)[C@H](c2ccccc2)N1 | -3 | 15 | 10* | -2 | 0 | 19
O=C(Nc1ccc2c(c1)OCO2)c1cc(C2CCCCN2C(=O)CCCc2ccccc2)on1 (stereo not given) | 2 | nt | nt | nt | nt | nt
SMILES | Cardio protect | SUMO Mot1 rescue | NR3A LBD binder | NTR1 agonist | AI-2 QS modul | AHR activator
Cc1cc(=O)oc2c(C)c(OC(=O)c3ccco3)ccc12 | 44 | -7 | -1 | 3 | 8 | 2
C#CCOCCOCCOCCNc1nc(N2CCN(C(=O)CCCCCCCCCCNC(=O)Cn3cc(C[C@@H](C)O)nn3)CC2)nc(N2CCN(C(=O)CCCCCCCCCCNC(=O)Cn3cc(C[C@@H](C)O)nn3)CC2)n1 | 80* | -6 | -5 | 2 | nt | -1
CCOc1ccc(NS(=O)(=O)c2ccc(C(=O)NCc3ccncc3)cc2)cc1 | -6 | 18 | 1 | -1 | 3 | 2
Cc1cc(C)nc(SC2=CS(=O)(=O)c3ccccc32)n1 | 0 | -1 | 1 | 7 | 9 | 8
CCOC(=O)c1ccc(NC(=O)/C=C/c2cccs2)cc1 | -4 | -1 | 23* | 2 | 20 | 1
O=C(Nc1ccc(Cl)c(Cl)c1)c1cccc(S(=O)(=O)NCc2cccnc2)c1 | -25 | 9 | 11* | 4 | 30 | 5
O=C(CN1C(=O)NC2(CCCCCCC2)C1=O)NC(=O)NCc1ccco1 | 0 | 337* | 0 | -1 | 5 | 0
CCN(CC)C(=O)C1=C(C)N(Cc2ccc(OC)cc2)C(=O)C(CC(=O)NC2CCCC2)C1 (stereo not given) | 1 | nt | nt | nt | nt | nt
COc1cc(OC)cc(OCC(O)Cn2ccnc2)c1 (stereo not given) | 7 | 176 | 0 | 1 | 5 | 53*
Cc1ccc(O)c(-c2cc(C(=O)NCc3ccc4c(c3)OCO4)[nH]n2)c1 | 3 | 173 | -18 | 2 | -58 | 9
CCOC(=O)C1CCN(c2cc3c(cc2NC(=O)c2ccccc2Br)n(C)c(=O)n3C)CC1 | 52* | 49 | -4 | 6 | 21 | 2
CSc1nc(N)nc(SCC(=O)CC(=O)OC(C)C)c1C#N | 8 | 7 | 0 | 3 | 23 | -2
CC(=O)c1cccc(NC(=O)C2C3C=CC(C3)C2C(=O)O)c1 (stereo not given) | -5 | -5 | 0 | -1 | 2 | 1
CCCn1nnc(NC(=O)c2cc(Br)ccc2OC)n1 | -8 | 2 | 0 | -1 | -9 | 2
O=S(=O)(/C=C/c1ccccc1)NC1CCCCCCC1 | -9 | 328* | 0 | 2 | 9 | 0
CCN(CC)c1ccc(/C=N\NC(N)=O)cc1 | -9 | -7 | 8 | 2 | 10 | 13
COc1ccc(-c2noc(-c3ccc(Br)o3)n2)cc1OC | -6 | -1 | 1 | 6 | 16 | -8
O=C(Nc1ccccc1C(=O)N/N=C/c1ccc(F)cc1)c1ccccc1Br | -15 | -18 | 1 | 11 | 25 | 4
O=[N+]([O-])c1ccc(-c2nc(NCc3ccccc3)c3ccccc3n2)cc1 | -8 | 20 | 50* | -2 | 4 | -3
Cc1ccc2cc(CN(CC3CCCO3)S(=O)(=O)c3c(C)ccc4nsnc34)c(=O)[nH]c2c1 (stereo not given) | 6 | -8 | 1 | 3 | 29 | 8
Cc1cc(NC(=O)CSC2=NS(=O)(=O)c3cc(F)ccc3N2)no1 | 4 | 7 | 1 | 0 | 35 | 0
COc1ccc(C(=O)O/N=C(/c2ccccc2)c2ccncc2)cc1 | 29 | 21 | 1 | 2 | 6 | 1
O=C(Nc1ccc(Cl)c(NC(=O)c2cccs2)c1)c1ccco1 | 3 | 19 | 0 | 1 | 6 | 75*

Assay outcomes deposited in PubChem BioAssay by several laboratories.
